The values below come from PubChem BioAssay (NCI).

SMILES strings stand for the structures. About 83,000 compounds went through this panel and 20% of them were active in at least one assay; those are over-represented in the sample as a whole.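 Interpretation: 100, growth as untreated; towards 0, rising growth inhibition; 0, no net growth; 0 to -100, cell death. Compounds scoring below 10 were considered active.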 Unmarked numbers belong to inactive results. Calls of active or inactive are those of the source.

Among the test systems are SR leukemia; RPMI-8226 leukemia; OVCAR-8 ovarian; OVCAR-5 ovarian; OVCAR-4 ovarian; SK-OV-3 ovarian; IGROV1 ovarian; OVCAR-3 ovarian; HS 578T breast; NCI/ADR-RES ovarian; T-47D breast; BT-549 breast; MDA-MB-435 melanoma; SW-620 colon; MCF7 breast; HCT-116 colon; HCC-2998 colon; KM12 colon.
Holding throughout (assay): NCI-60 one-dose screen, 48 h (100 = growth as untreated, 0 = no growth, -100 = all killed)
Common to all, as to settings: 10 µM unless noted

For `O=C(O)c1cccc(N/C=C/C(=O)c2cc3cc(Br)ccc3oc2=O)c1`, the growth in the test with SR leukemia was 105%; with RPMI-8226 leukemia, 101%; in the test with OVCAR-8 ovarian, 105%; in the test with OVCAR-5 ovarian it was 98.8%; with OVCAR-4 ovarian, 95.1%; with SK-OV-3 ovarian, 98.9%. For the same compound, the growth in the test with IGROV1 ovarian was 106%; in the test on OVCAR-3 ovarian it was 95.8%; in the test with HS 578T breast it was 94.7%; with NCI/ADR-RES ovarian, 104%; with T-47D breast it was 90.5%; in the test with BT-549 breast, 86.1%. Besides, the growth in the test with MDA-MB-435 melanoma was 96.5%; in the test on SW-620 colon, 98.1%; in the test on MCF7 breast it was 88.4%; in the test on HCT-116 colon it was 93.3%; in the test with HCC-2998 colon, 105%; in the test with KM12 colon, 95.8%.

`O=C(CN1C(=O)NC2NC(=O)NC21)N/N=C/c1ccc(Cl)cc1Cl` (centres undefined): the growth in the test on SR leukemia was 109%; in the test with RPMI-8226 leukemia, 104%; in the test with OVCAR-8 ovarian, 109%; in the test on OVCAR-5 ovarian it was 105%; in the test with OVCAR-4 ovarian it was 103%; in the test on SK-OV-3 ovarian, 102%. The growth is 103% in the test on IGROV1 ovarian; 104% in the test on OVCAR-3 ovarian; 103% with HS 578T breast; 104% in the test on NCI/ADR-RES ovarian; 110% in the test on T-47D breast; 98.9% in the test with BT-549 breast. The growth with MDA-MB-435 melanoma is 102%; in the test with SW-620 colon, 104%; in the test on MCF7 breast, 98%; in the test with HCT-116 colon, 101%; in the test on HCC-2998 colon it was 110%; with KM12 colon, 105%.

Take `CN(C)c1ccc(/C=C/C(=O)c2ccccc2)cc1`: the growth is 25.1% with SR leukemia; 76.4% with RPMI-8226 leukemia; 93.1% in the test on OVCAR-8 ovarian; 113% with OVCAR-5 ovarian; 101% in the test on OVCAR-4 ovarian; 96.9% in the test on SK-OV-3 ovarian. For the same compound, the growth with IGROV1 ovarian is 99.2%; with OVCAR-3 ovarian, 90.2%; with HS 578T breast, 98.4%; with NCI/ADR-RES ovarian, 81.3%; with T-47D breast, 68.5%; in the test on BT-549 breast, 81.3%. The growth in the test with MDA-MB-435 melanoma is 28.6%; in the test on SW-620 colon, 63.5%; in the test on MCF7 breast it was 44.7%; in the test on HCT-116 colon, 67.5%; in the test with HCC-2998 colon it was 97.5%; in the test on KM12 colon, 51.4%.

Regarding `O=C(/C=C/c1ccc(Br)cc1)c1ccc(-n2cc(CN3CCN(c4cc5c(cc4F)c(=O)c(C(=O)O)cn5C4CC4)CC3)nn2)cc1`, the growth was 16.6% with SR leukemia; 34.2% with RPMI-8226 leukemia; 79% in the test with OVCAR-8 ovarian; 99.5% in the test on OVCAR-5 ovarian; 91.4% with OVCAR-4 ovarian; 78.4% in the test on SK-OV-3 ovarian. In addition, the growth was 74.2% in the test on IGROV1 ovarian; 95.9% in the test on OVCAR-3 ovarian; 83.6% with HS 578T breast; 102% with NCI/ADR-RES ovarian; 80% with T-47D breast; 81.3% with BT-549 breast. The growth is 86.6% in the test with MDA-MB-435 melanoma; 95.5% in the test on SW-620 colon; 64.8% with MCF7 breast; 7.82% (active) in the test on HCT-116 colon; 98.5% in the test with HCC-2998 colon; 88.8% with KM12 colon.

As for `CCOC(=O)C1=C(C)N=C2SC=C(c3ccccc3)N2[C@H]1c1cn[nH]c1-c1ccc(Cl)cc1`, the growth with SR leukemia is -31.2% (active); with RPMI-8226 leukemia it was -8.38% (active); in the test on OVCAR-8 ovarian, 50.9%; in the test with OVCAR-5 ovarian, 108%; in the test with OVCAR-4 ovarian, 55.6%; in the test with SK-OV-3 ovarian, 62.5%. The growth in the test on IGROV1 ovarian is -24.4% (active); in the test with OVCAR-3 ovarian, 22.5%; in the test with HS 578T breast, 45.6%; in the test on NCI/ADR-RES ovarian, 69.4%; in the test with T-47D breast it was 38.8%; in the test with BT-549 breast it was 34.1%. Further, the growth was 49.4% in the test on MDA-MB-435 melanoma; 37.7% with SW-620 colon; 21.7% in the test on MCF7 breast; 18.5% in the test on HCT-116 colon; 109% with HCC-2998 colon; 59.4% with KM12 colon.

As to `CC/C=C1/C(=O)C=C[C@@H]1C/C=C\CCCC(=O)OC`, the growth in the test on SR leukemia is 4.16% (active); in the test with RPMI-8226 leukemia it was -5.45% (active); in the test with OVCAR-8 ovarian, 25.7%; in the test on OVCAR-5 ovarian, 112%; in the test with OVCAR-4 ovarian it was 96.9%; in the test on SK-OV-3 ovarian it was 117%. Also, the growth in the test on IGROV1 ovarian was 105%; in the test on OVCAR-3 ovarian, 51.4%; with HS 578T breast, 43%; with NCI/ADR-RES ovarian, 57.7%; in the test with T-47D breast, 62.4%; in the test on BT-549 breast, 16.6%. The growth is 4.2% (active) in the test on MDA-MB-435 melanoma; 14.9% in the test on SW-620 colon; 15.6% with MCF7 breast; -59.6% (active) with HCT-116 colon; 114% in the test with HCC-2998 colon; 17.1% in the test with KM12 colon.

With `CCCCCCCC/C=C\CCCCCCCCOc1ccccc1CC(=O)NCC[N+]1(C)CCCCC1`, the growth in the test with SR leukemia was -5.14% (active); in the test on RPMI-8226 leukemia, 19.7%; in the test on OVCAR-8 ovarian, 60.5%; in the test with OVCAR-5 ovarian it was 66.2%; in the test with OVCAR-4 ovarian it was 34.1%; with SK-OV-3 ovarian it was 85.2%. The growth in the test on IGROV1 ovarian is 16.5%; in the test with OVCAR-3 ovarian it was 41.3%; with HS 578T breast, 77.2%; in the test on NCI/ADR-RES ovarian, 99.3%; in the test with T-47D breast, 59.9%; in the test with BT-549 breast, 47.9%. Also, the growth with MDA-MB-435 melanoma is 41.5%; in the test with SW-620 colon it was 61.1%; in the test on MCF7 breast, 80%; in the test on HCT-116 colon it was 48.2%; in the test with HCC-2998 colon, 57.5%; in the test on KM12 colon, 22.5%.

On to `Cc1ccc(-c2nc(C#N)c(S(=O)(=O)NCCO)o2)cc1`, for which the growth in the test on SR leukemia is -7.78% (active); in the test on RPMI-8226 leukemia, 1.81% (active); with OVCAR-8 ovarian, 64.7%; with OVCAR-5 ovarian it was 94.5%; in the test with OVCAR-4 ovarian it was 86.9%; in the test on SK-OV-3 ovarian, 95.7%. Besides, the growth with IGROV1 ovarian is 65.1%; in the test on OVCAR-3 ovarian, 41.3%; with HS 578T breast it was 107%; in the test with NCI/ADR-RES ovarian it was 81%; in the test on T-47D breast, 43.1%; in the test on BT-549 breast, 64.7%. In addition, the growth in the test on MDA-MB-435 melanoma was 68.5%; in the test with SW-620 colon, 33.8%; with MCF7 breast, 37.9%; in the test with HCT-116 colon, 51.6%; in the test with HCC-2998 colon, 98.1%; with KM12 colon it was 88%.
